Hit rate of the full screen: of about 330,000 compounds, about 7,300 (2.2%) were called active. Shown is part of a subset that was picked to be rich in actives. Unmarked numbers belong to inactive results.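 The calls were made as follows: active = inhibition of at least 40%; inactive = the rest.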

This experiment can be described thus: growth inhibition of tim10-1 ts yeast – luminescence, uHTS, primary screen (AID 463190).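 Also: mutant grown at 25 °C; 0% = DMSO wells with yeast and 100% = wells holding no yeast.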 To be noted: S. cerevisiae tim10-1 ts strain growth, BacTiter-Glo, 24 h; at 20 µM; hits give high values.
As to `Cc1ccc(NC(=S)N/N=C2/CCCc3c(C)cc(C)cc32)cc1`, the inhibition – broadly, the relative decrease from the control value, in per cent – is 9.99%.

Take `S=c1nc(C23CC4CC(CC(C4)C2)C3)nc2sccn12`: the inhibition is -12.4%.

Take `Cc1cc(CNCc2c(C(=O)N(C)Cc3ccccc3)nc3ccccn23)nn1C`: the inhibition was 10.5%.

Regarding `O=C(Nc1ccc(-n2cccn2)cc1)C1CCN(Cc2ccsc2)CC1`, the inhibition was -13.1%.

With `O=C(NN=Cc1ccc(N2CCOCC2)cc1)c1cc2ccccc2cc1O`, the inhibition is 0.793%.

For the compound `COc1cc2c(cc1OC)C(C(=O)Nc1cc(C)c(OC)c(C)c1)CC(=O)N2` (stereo not drawn), the inhibition is -5.96%.

Turning to `O=C(NCc1ccco1)c1cccn2c(=O)c3c4c(sc3nc12)CCCC4`, the inhibition was 41.6% (active).

Turning to `Cc1nc(-c2ccccc2)cn2c1nc1ccccc12`, the inhibition was 40.7% (active).

As for `COc1ccc(C(=O)COC(=O)CNC(=O)c2cccs2)cc1Br`, the inhibition is -2.83%.

`COc1cccc2c1OCC1COc3c(c(=O)n(C)c(=O)n3C)C21` (stereo not drawn): the inhibition is -6.86%.

`O=c1[nH]c2ccccc2s1`: the inhibition was 8.84%.

On to `O=C1COc2ccc(C(=O)CSc3ccc(Br)cc3)cc2N1`, for which the inhibition is 14%.

As to `O=C(CCc1ccc(S(=O)(=O)N2CCOCC2)cc1)Nc1ccc2ccccc2c1`, the inhibition was 41.9% (active).

On to `Cc1cc(C(=O)OCC(=O)Nc2ccc(F)c(F)c2)c(C)o1`, for which the inhibition was -15.7%.

In the case of `COc1ccc(N2C(=O)CC(SC(C)C)C2=O)cc1` (stereo not drawn), the inhibition is -8.61%.

As for `Cc1sc2c(c1C)c(=O)n(-c1ccccc1)c1nncn21`, the inhibition was 20.4%.

`O=c1c2ccccc2nc(N/N=C/c2ccccc2)n1O`: the inhibition is 12.3%.

Regarding `O=C(/C=C/c1ccc(Cl)c([N+](=O)[O-])c1)c1ccc(O)cc1`, the inhibition was 41.3% (active).

Turning to `O=C(Cn1cnc2c(OCc3ccccc3)ncnc21)NCc1nc2ccccc2[nH]1`, the inhibition is -4.29%.

For the compound `Cc1cccc([C@H]2[C@@H]3C=CC[C@@H](C)[C@@H]3C(=O)N2Cc2ccccc2)c1`, the inhibition is 33.1%.

`COc1ccc(OC)c(/C(C)=N\NC(=O)c2cc3cc(Cl)ccc3n2C)c1`: the inhibition was 14.6%.

Regarding `O=C(NCC1CCCO1)c1cc2c(s1)CCCC2` (stereo not drawn), the inhibition was -4.36%.

On to `CCOc1ccc(NC(=O)C2CC(=O)N=C(N)S2)cc1` (stereo not drawn), for which the inhibition is 3.69%.

As to `Cc1cccc(NC(=S)NCc2ccc3[nH]c4c(c3c2)CCCC4)c1`, the inhibition was 41.3% (active).

`O=C(/C=C/c1ccc(N2CCOCC2)cc1)c1ccccc1`: the inhibition is 36.1%.

Turning to `Clc1ccccc1CSc1nnc(-c2ccco2)c(-c2ccco2)n1`, the inhibition was 41.7% (active).

For `Cc1ccccc1OCC(=O)NCC(=O)OCC(=O)c1ccc2ccccc2c1`, the inhibition was 18.3%.

Regarding `Cc1ccc(S(=O)(=O)NC2CCCCCC2)cc1`, the inhibition was 21.3%.

Consider `CN(C)c1ccc(/C=C/C(=O)c2ccc(C(C)(C)C)cc2)cc1[N+](=O)[O-]`, for which the inhibition is 27.1%.

Turning to `COc1ccc(C)cc1Nc1n[n+](-c2ccccc2)c(-c2cccc(Cl)c2Cl)s1`, the inhibition was 22.9%.

For `COc1ccc(C2=NN(C(C)=O)C(c3ccccc3)C2)cc1` (stereo not drawn), the inhibition is 19.4%.

In the case of `COc1ccc(OC)c(C2C3=C(N=c4s/c(=C\c5cccc(O)c5)c(=O)n42)c2ccccc2CC3)c1` (stereo not drawn), the inhibition was 22%.

As to `Cc1ccc(N2C(=O)C(Cc3ccccc3)NC2=S)cc1` (stereo not drawn), the inhibition was 44.1% (active).

Turning to `O=C1c2ccccc2C(=O)c2c1cccc2N1CCN(CCO)CC1`, the inhibition is 15.9%.

Consider `Cc1ccc(S(=O)(=O)NCC(=O)N2CCOCCOCCOCCOCC2)cc1`, for which the inhibition was 3.97%.

Take `CCOC(=O)c1nnn(-c2nonc2OC)c1-c1ccccc1`: the inhibition is 15.2%.

As to `O=C(Nc1cccc(F)c1)NC1CCCc2ccccc21` (stereo not drawn), the inhibition is 30.5%.

Turning to `C=C(C)Cn1c(C)cc(C)c(S(=O)(=O)c2ccccc2C)c1=O`, the inhibition was 27.4%.

For the compound `O=C(CN1CCN(c2ccc(F)cc2)CC1)Nc1ccccc1`, the inhibition was 11.6%.

In the case of `CCN(CC)CCN(C(=O)c1cc(Cl)sc1Cl)c1nc2cc3c(cc2s1)OCO3`, the inhibition was 36.6%.

Consider `CC(C)(C)NC(=O)NC(=O)COC(=O)CCC1CCCCC1`, for which the inhibition was 40.3% (active).

Regarding `COc1ccc(-c2cc(C(=O)Nc3ccccc3O)c3ccccc3n2)cc1`, the inhibition was 11.2%.

As to `CCNC(=S)Nc1ccc(OC(F)(F)F)cc1`, the inhibition is 14.5%.

Regarding `COc1ccccc1/C=C/C(=O)NC1CC2CCC1C2` (stereo not drawn), the inhibition is 19.5%.

With `O=C(CCc1nc2ccccc2c(=O)[nH]1)OCC(=O)c1cccc(Cl)c1`, the inhibition is 18.5%.

For `Cc1cccc(NC(=O)c2cc([N+](=O)[O-])ccc2N2CCN(C)CC2)c1`, the inhibition was 10%.

Take `CN(C)C(=O)c1ccc2c(c1)C1C3CCC(C3)C1C(c1ccccc1)N2` (stereo not drawn): the inhibition was 46% (active).

For `O=[N+]([O-])c1ccc2oc(-c3cccc(O)c3)nc2c1`, the inhibition was 45.7% (active).

For `Cc1ccc(Nc2nc(-c3ccc(O)cc3O)cs2)nc1`, the inhibition is 43.9% (active).

With `CC1=NN(C(N)=S)C(=O)C1N=Nc1cc(Cl)ccc1Cl` (stereo not drawn), the inhibition was 38.6%.

For the compound `O=C(Nc1ccccc1N1CCOCC1)c1ccncc1`, the inhibition is -6.96%.

For `CCC1CCCCN1C(=O)CSc1nc2c(c(=O)n(C)c(=O)n2C)n1C` (stereo not drawn), the inhibition was 0.551%.

Regarding `NS(=O)(=O)c1ccc(CCNC(=S)Nc2ccc(S(N)(=O)=O)cc2)cc1`, the inhibition was 8.83%.

Turning to `CCCNC(=O)CCn1cc(-c2ccc(OC)cc2)nc1CCN`, the inhibition was -4.9%.

`COc1ccc(C(=O)NC(=S)NNC(=O)c2c(-c3ccccc3)noc2C)cc1`: the inhibition was 41.5% (active).

Take `CCCC(NC(=O)c1ccco1)c1nc2ccccc2[nH]1` (stereo not drawn): the inhibition was 14.1%.

Consider `O=C(NC(Cc1ccc(O)cc1)C(=O)O)/C(=C/c1ccccc1)NC(=O)c1ccccc1` (stereo not drawn), for which the inhibition was -12.7%.

With `O=C(COC(=O)CCOc1ccccc1)Nc1cc(S(=O)(=O)N2CCCCC2)ccc1Cl`, the inhibition was 46.3% (active).

As for `Cc1c2cnn(CC(=O)NCCCN3CC(C)CC(C)C3)c(=O)c2c(C)n1Cc1ccc(Cl)cc1` (stereo not drawn), the inhibition is -4.29%.

For `NS(=O)(=O)c1ccc(N2C(=O)C3C4CC(C(Br)C4Br)C3C2=O)cc1` (stereo not drawn), the inhibition was -7.31%.

For `Fc1ccc(/C=N/Nc2nc(-c3cccnc3)nc3ccccc23)cc1`, the inhibition was 43.3% (active).

As for `CC(=O)/C(=N\Nc1ccc(Cl)cc1Cl)Sc1cccc2cccnc12`, the inhibition was 53.2% (active).

`CCN(CC)CCN(C(=O)c1cccc([N+](=O)[O-])c1)c1nc2ccc(OC)cc2s1`: the inhibition was 12.5%.

Consider `Cc1ccc(SC(C)C(=O)NCc2ccc(F)cc2)cc1` (stereo not drawn), for which the inhibition is 9.06%.

As for `CCOc1ccc(NS(=O)(=O)c2cc(C)c(C)cc2C)cc1`, the inhibition is 1.28%.

As for `CCCc1cc(-c2nc(-c3ccc(C)cc3)cs2)ccn1`, the inhibition was 42.5% (active).

Regarding `O=C(Nc1nnc(-c2ccc(Cl)cc2)o1)c1ccccc1Br`, the inhibition is 6.25%.

As to `FC(F)(F)c1ccc(CN2C[C@@H]3C(c4ccccc4)C4(c5ccccc5)CC3(C4)[C@H]2c2ccccc2)cc1` (stereo partly drawn), the inhibition was 28.9%.

Consider `Cc1cccc(NC(=S)NCCN(C2CCCCC2)C2CCCC2)c1`, for which the inhibition is 28.1%.

Turning to `NS(=O)(=O)c1ccc(NC(=S)NC(=O)c2cccc(Br)c2)cc1`, the inhibition is 23.9%.

For `Cc1ccc(SCC2=NNC(=O)C2)cc1`, the inhibition was 33.5%.

Regarding `CCOc1ccc(C(C)=O)cc1CSc1nnc(-c2ccncc2)n1CCOC`, the inhibition is 22.6%.

In the case of `O=C(CN1CCN(c2ccc(F)cc2)CC1)Nc1cccc(C(F)(F)F)c1`, the inhibition was 41.1% (active).

`Cc1cccc(-c2c(NC(=O)c3ccco3)oc3ccc(Cl)cc3c2=O)c1`: the inhibition was 7.38%.

Regarding `Cc1ccnc(SCCn2c(N(C)Cc3ccccc3)nc3c2c(=O)n(C)c(=O)n3C)n1`, the inhibition was 30%.

Take `Cc1cc(C)n(C(=O)c2ccc(S(=O)(=O)N3CCCC3)cc2)n1`: the inhibition was 17.6%.

Consider `Cc1ccc(C)c(N2CCN(C(=O)CCc3nc(-c4cccc(C(F)(F)F)c4)no3)CC2)c1`, for which the inhibition is 17.8%.

Regarding `S=c1[nH]nc(-c2cccnc2)n1/N=C/C(Cl)=C\c1ccccc1`, the inhibition is 41.6% (active).

As for `COCCNC(=O)CSc1nc2c(n1-c1ccccc1)CCCC2`, the inhibition was 12%.

Regarding `O=C(Nc1nnc(SCc2c(Cl)cccc2Cl)s1)c1cccc([N+](=O)[O-])c1`, the inhibition was -2.85%.

`OCCC1CN(Cc2ccccc2-c2ccco2)CCN1Cc1ccsc1` (stereo not drawn): the inhibition is 17.5%.

As to `O=C(CCCN1C(=O)CCC1=O)Nc1ccc(Cl)c(C(F)(F)F)c1`, the inhibition is -0.021%.

With `COc1ccc(N(CC(=O)Nc2cc(OC)ccc2OC)S(=O)(=O)c2c(C)noc2C)cc1`, the inhibition was 29.9%.

For the compound `COc1ccc(C(=O)COC(=O)c2ccc([N+](=O)[O-])s2)cc1OC`, the inhibition is 57.9% (active).

For `COc1ccc(N2CCN(C(=O)CCNC(=O)c3ccc(Br)cc3)CC2)cc1`, the inhibition is 12.6%.

As to `Cc1nonc1OCCn1nnnc1N`, the inhibition was 4.98%.

Regarding `OCCCNC(c1ccccc1)c1ccc(O)cc1` (stereo not drawn), the inhibition was -5.16%.

As to `C=CCOc1ccc(/C=N/n2cncn2)cc1OC`, the inhibition was 6.25%.

Take `CCOC(=O)c1c(C)oc2ccc(OCC(=O)N(CC)CC)cc12`: the inhibition was 14.2%.

For `CCCCn1c(=S)[nH]c2ccccc2c1=O`, the inhibition was 30.4%.

Take `COc1ccc(OC)c(S(=O)(=O)N2CCCC(C(=O)N3CCC(C(N)=O)CC3)C2)c1` (stereo not drawn): the inhibition was -23.6%.

Turning to `Cn1cccc1/C=N/NC(=O)CNc1cccc2ccccc12`, the inhibition was 13.6%.

Take `COc1ccc(Nc2cc(=O)n(-c3ccccc3)c3c2c(=O)n(C)c(=O)n3C)cc1`: the inhibition was 14.6%.

The record behind these values is PubChem BioAssay AID463190 (Sanford-Burnham Center for Chemical Genomics, 2010).
